Laboratory results taken from PubChem BioAssay AID743060 (The Scripps Research Institute Molecular Screening Center, 2013).

experiment: T. brucei methionyl-tRNA synthetase enzyme inhibition – biochemical, radioactivity, round 1, late-stage follow-up (AID 743060); conditions: purified enzyme, radiolabel aminoacylation, scintillation, 2 h; at 10 µM; stronger effect = higher value

**Q.** Which inhibition does the source give for `O=C(CSC1CC(=O)N(c2cccc(Cl)c2)C1=O)Nc1ccc(Br)cc1` (stereo not drawn) here?
**A.** Its inhibition is 79.9%.

**Q.** For `O=C1CC(N(CCc2ccccc2)C(=S)Nc2ccccc2)C(=O)N1c1ccc(Br)cc1` (stereo not drawn), which inhibition is on record?
**A.** The inhibition was 97.3%.

**Q.** For `CCN(CC)C(=O)C(=O)c1cn(CC(=O)N(CC)c2ccccc2)c2ccccc12`, which inhibition is on record?
**A.** The inhibition was -7.96%.

**Q.** For `COc1ccc(NC(=O)CSc2nnc3c4cc(C)ccc4n(C)c3n2)cc1`, which inhibition is on record?
**A.** Its inhibition is -7.1%.

**Q.** For `CC1Cc2ccccc2N1C(=O)Cn1cc(C(=O)C(=O)N2CCOCC2)c2ccccc21` (stereo not drawn), which inhibition is on record?
**A.** Its inhibition is -14.7%.

**Q.** Which inhibition does the source give for `CC(C)(C)[C@@H]1C=C(C(=O)NCc2nc3ccccc3[nH]2)O[C@H](OCc2ccc(CO)cc2)C1` here?
**A.** Its inhibition is 84.8%.

**Q.** With `COc1ccc2[nH]c3nc(SCC(=O)Nc4ccc5c(c4)OCO5)nnc3c2c1` as the compound, how does the inhibition read?
**A.** Its inhibition is 65.6%.

**Q.** Which inhibition does the source give for `Clc1ccc(-c2nnc(SCc3nc4ccccc4[nH]3)o2)c(Cl)c1` here?
**A.** Its inhibition is 97%.

**Q.** For `CN(CC(=O)Nc1ccc(Cl)cc1)C(=O)c1ccc(-n2cncn2)c([N+](=O)[O-])c1`, which inhibition is on record?
**A.** Its inhibition is 92.5%.

**Q.** With `CCOC(=O)N1CCC(Nc2c(Nc3ccc(F)cc3)c(=O)c2=O)CC1` as the compound, how does the inhibition read?
**A.** The inhibition was 72.7%.

**Q.** For `CCC(=O)c1cn(CC(=O)Nc2cccc(C(F)(F)F)c2)c2ccccc12`, which inhibition is on record?
**A.** Its inhibition is 4.46%.

**Q.** With `CC(=O)N(CCc1ccccc1)C1CC(=O)N(c2ccc(Br)cc2)C1=O` (stereo not drawn) as the compound, how does the inhibition read?
**A.** The inhibition was -21.2%.

**Q.** For `O=C(NNC(=O)c1cc(-c2ccc(Cl)c(Cl)c2)nc2ccccc12)Nc1ccccc1`, which inhibition is on record?
**A.** Its inhibition is 85.5%.

**Q.** For `O=C(NNC(=O)c1ccc(-n2cncn2)c([N+](=O)[O-])c1)c1ccc(Cl)cc1`, which inhibition is on record?
**A.** Its inhibition is 73%.

**Q.** With `Cc1ccc(NC(=O)CN(C)C(=O)CCSc2ccc(F)cc2)cc1` as the compound, how does the inhibition read?
**A.** The inhibition was 67.3%.

**Q.** With `O=C1CC(SCc2nc3ccccc3[nH]2)C(=O)N1c1cccc(Cl)c1` (stereo not drawn) as the compound, how does the inhibition read?
**A.** The inhibition was 52.6%.

**Q.** For `COc1ccc(CNC(=O)CSc2nnc3c(n2)[nH]c2ccc(F)cc23)cc1`, which inhibition is on record?
**A.** The inhibition was 89.6%.

**Q.** For `O=C1[C@@H]2Cc3c([nH]c4ccccc34)C(c3cccc([N+](=O)[O-])c3)N2C(=O)CN1CCCO` (stereo partly drawn), which inhibition is on record?
**A.** Its inhibition is 97.5%.
